# The list is not random: actives were taken first. Their share in the collection is about 12%.
# HP1b binding inh: inhibitors of HP1-beta chromodomain binding to methylated histone tails. AlphaScreen HP1-beta / biotin-H3K9me3 peptide binding. P83916. AID 540317. actives 0.56% (n = 390,000). Potency, µM (series often up to 114 µM), for inactives: at the highest dose activity change, negative = inhibition, most hits filed as inhibitors; also: nearly all actives have a fitted effect of over 70% in size
#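 AlphaScreen: HP1-beta (50 nM) preformed 30 min with biotin-H3(1-18)K9me3 peptide (50 nM) in PBS pH 7.4, 0.01% Tween-20. Compound added for 30 min at RT, then streptavidin donor/nickel chelate acceptor beads (10 ug/mL) for 30 min.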
# JMJD2A Tudor inh: blocks the human JMJD2A Tudor domain; O75164; AlphaScreen JMJD2A-Tudor / H3K4me3 peptide binding; Potency, µM (series often up to 114 µM), without a hit: at the highest dose activity change, negative = inhibition, most hits filed as inhibitors; actives 4.4% (n = 390,000); AID 504339; also: % is scaled to controls: 0 for no effect and ±100 for the full control effect; nearly all actives have a fitted effect of over 50% in size
# Sfp PPTase inh: blocks B. subtilis Sfp PPTase activity | Q9F4F7 | Biochemical Sfp PPTase activity, qHTS | Potency, µM, without a hit: largest response in the series, negative = inhibition, actives largely listed as inhibitors | actives 3.5% (n = 310,000);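 also: the enzyme is Sfp with the accession as filed and its product quenches rhodamine fluorescence; 0% = enzyme reaction without inhibitor and -100% = no enzyme wells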
#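 Sfp 15 nM + cpd, 15 min RT; start w/ rhodamine-CoA 5 uM, BHQ-2-YbbR 12.5 uM (final); 50 mM Hepes pH 7.6, 10 mM MgCl2, 0.01% NP-40, 0.01% BSA; read 525/598 nm at 0 and 30 min.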
# BAZ2B block: BAZ2B (human) inhibition | AID 504333 | Potency, µM (titrated, usually from 114 µM), for inactives: top-dose activity change, negative = inhibition, actives largely listed as inhibitors | actives 4.4% (n = 360,000) | AlphaScreen BAZ2B-H3K14Ac peptide displacement; also: % is scaled to controls: 0 for no effect and ±100 for the full control effect; nearly all actives have a fitted effect of over 60% in size
# Target sequence (Q9UIF8 whole entry, looked up): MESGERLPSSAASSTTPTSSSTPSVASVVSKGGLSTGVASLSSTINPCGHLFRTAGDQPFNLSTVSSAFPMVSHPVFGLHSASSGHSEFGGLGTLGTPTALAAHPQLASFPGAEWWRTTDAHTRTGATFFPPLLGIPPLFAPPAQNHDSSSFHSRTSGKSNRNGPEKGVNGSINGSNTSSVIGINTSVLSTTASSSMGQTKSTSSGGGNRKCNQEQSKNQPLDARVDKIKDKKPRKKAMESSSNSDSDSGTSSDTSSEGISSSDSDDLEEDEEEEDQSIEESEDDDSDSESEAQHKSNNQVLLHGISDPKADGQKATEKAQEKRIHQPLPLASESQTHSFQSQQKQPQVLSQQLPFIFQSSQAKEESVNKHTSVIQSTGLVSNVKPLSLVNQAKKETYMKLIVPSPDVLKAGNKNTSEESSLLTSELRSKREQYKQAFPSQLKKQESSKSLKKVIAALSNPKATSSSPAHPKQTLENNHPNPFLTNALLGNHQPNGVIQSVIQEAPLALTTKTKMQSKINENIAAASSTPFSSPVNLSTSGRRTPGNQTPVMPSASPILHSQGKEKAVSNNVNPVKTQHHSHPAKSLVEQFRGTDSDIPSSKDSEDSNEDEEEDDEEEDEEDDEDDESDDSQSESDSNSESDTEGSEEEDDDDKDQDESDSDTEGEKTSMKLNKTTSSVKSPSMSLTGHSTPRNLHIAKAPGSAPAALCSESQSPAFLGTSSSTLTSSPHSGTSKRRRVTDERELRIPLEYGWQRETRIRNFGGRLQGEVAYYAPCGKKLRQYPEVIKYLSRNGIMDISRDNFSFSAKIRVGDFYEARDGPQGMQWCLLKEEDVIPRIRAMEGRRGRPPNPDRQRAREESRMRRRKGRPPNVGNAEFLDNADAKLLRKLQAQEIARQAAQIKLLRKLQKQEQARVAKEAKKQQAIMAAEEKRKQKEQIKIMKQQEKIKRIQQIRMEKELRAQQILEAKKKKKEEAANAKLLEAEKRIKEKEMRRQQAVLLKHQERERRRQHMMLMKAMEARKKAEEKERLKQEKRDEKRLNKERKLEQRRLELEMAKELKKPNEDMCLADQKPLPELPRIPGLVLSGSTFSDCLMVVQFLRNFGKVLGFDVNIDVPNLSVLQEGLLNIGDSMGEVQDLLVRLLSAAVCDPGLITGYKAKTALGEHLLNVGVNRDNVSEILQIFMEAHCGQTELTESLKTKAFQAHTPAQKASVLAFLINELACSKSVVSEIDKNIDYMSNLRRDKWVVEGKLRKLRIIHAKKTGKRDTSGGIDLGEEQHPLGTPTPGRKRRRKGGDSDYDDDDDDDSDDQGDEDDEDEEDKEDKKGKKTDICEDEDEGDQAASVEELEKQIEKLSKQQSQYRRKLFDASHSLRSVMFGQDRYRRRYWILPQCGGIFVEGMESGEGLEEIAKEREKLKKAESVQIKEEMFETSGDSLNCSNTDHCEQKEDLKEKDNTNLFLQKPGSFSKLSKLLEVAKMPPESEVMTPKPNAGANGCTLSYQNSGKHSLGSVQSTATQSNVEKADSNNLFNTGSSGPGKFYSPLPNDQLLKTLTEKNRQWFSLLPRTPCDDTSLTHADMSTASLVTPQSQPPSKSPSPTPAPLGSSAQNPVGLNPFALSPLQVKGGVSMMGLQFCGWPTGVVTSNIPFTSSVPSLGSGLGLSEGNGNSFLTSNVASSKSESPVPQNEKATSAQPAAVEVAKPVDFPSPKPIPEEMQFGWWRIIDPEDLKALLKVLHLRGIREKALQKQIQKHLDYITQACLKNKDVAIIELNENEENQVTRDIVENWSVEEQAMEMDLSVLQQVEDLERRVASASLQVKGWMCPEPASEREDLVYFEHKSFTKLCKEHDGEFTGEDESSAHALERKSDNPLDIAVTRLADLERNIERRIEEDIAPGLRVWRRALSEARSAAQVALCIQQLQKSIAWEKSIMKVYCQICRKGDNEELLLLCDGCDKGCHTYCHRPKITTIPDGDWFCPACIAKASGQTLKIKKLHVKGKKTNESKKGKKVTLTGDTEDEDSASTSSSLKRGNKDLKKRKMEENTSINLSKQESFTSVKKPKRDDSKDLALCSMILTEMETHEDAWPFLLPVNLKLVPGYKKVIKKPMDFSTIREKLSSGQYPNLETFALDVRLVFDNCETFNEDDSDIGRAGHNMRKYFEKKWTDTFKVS
#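 In this displacement format the biotinylated H3(5-23) peptide acetylated at Lys14 serves as ligand at 50 nM, with BAZ2B at 50 nM in PBS pH 7.4 containing 0.01% Tween-20. Donor and acceptor beads are 10 ug/mL final.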
# G9a block: G9a (human) methyltransferase inhibition; actives 8.8% (n = 350,000); G9a H3K9 monomethylation, AlphaScreen, 2 h; Potency, µM (series often up to 102 µM), inactives show at the top dose activity, negative = inhibition, usual class: inhibitors; Q96KQ7; also: % is scaled to controls: 0 for no effect and ±100 for the full control effect; nearly all actives have a fitted effect of over 75% in size
#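 AlphaScreen detection with an anti-monomethyl H3K9 antibody quantified product after a 2 h room-temperature reaction containing 500 nM biotinylated H3K9 peptide, 20 µM SAM and 20 nM enzyme, which had been preincubated 15 min with compound.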
# PLK1 PBD inh: blocks phosphopeptide binding to human PLK1 polo-box domain | Potency, µM, for inactives: max response, negative = inhibition, actives largely listed as inhibitors | AID 720504 | actives 2.8% (n = 360,000) | Plk1 PBD binding of FITC phosphopeptide, fluorescence polarization | P53350; also: series mostly up to about 57 µM; % is scaled to controls: 0 for no effect and ±100 for the full control effect; nearly all actives have a fitted effect of over 65% in size
# Starred values were filed as active, the others as inactive; u = inconclusive; x = no result shown; ! = repeats disagree; [ ] = remark or other dose. Calls follow the shape of the dose curve; as a rule, active = well fitted curve in the direction sought with a large enough effect; inconclusive = small, poorly fitted or top-dose-only effect, or another doubt; inactive = no such curve, though single readings can be large; an effect the other way counts as inactive or inconclusive. Potency is read from the fitted curve at half-maximal effect.
SMILES,HP1b binding inh,JMJD2A Tudor inh,Sfp PPTase inh,BAZ2B block,G9a block,PLK1 PBD inh
Cc1ccc(-c2cnn(-c3ccccc3)c2N)cc1,21%,-23%,14%,0%,4%,3%
O=C(CSc1nc2scc(-c3ccccc3)c2c(=O)[nH]1)NC1CCCCC1,x,x,-6%,3%,16%,x
C=CCn1c(=O)n(C2OC(CO)C(O)C2O)c2nc(N)[nH]c(=O)c21 (stereo not given),x,x,12%,x,-25%[12.7 µM],x
O=C(c1cnn(-c2cccc(F)c2)c1-n1cccc1)N1CCN(c2ccccc2F)CC1,29%,-19%,x,-17%,-5%[59 µM],x
COc1ccccc1-c1cc(-c2ccc(C)cc2)nc(SCc2nnc(-c3ccccc3)o2)c1C#N,-26%,-22%,u,11%,11µM*,21µM*
O=C1SCCC1NS(=O)(=O)c1ccc([N+](=O)[O-])cc1 (stereo not given),3%,-16%,14%,u,50µM*,-21%
C[C@@H]1CC[C@H]2C(=O)N3[C@@H](CC[C@@H](C)[C@@H]3c3ccc(Br)cc3)C(=O)N2[C@@H]1c1ccc(Br)cc1,x,x,-3%,x,x,x
CCSc1ccc2nnc(-c3cccc(F)c3)n2n1,-37%,79µM*,u,11%,4µM*,u
O=C(Nc1ccc(O)cc1C(=O)O)c1ccc2c(c1)C(=O)N(Cc1ccco1)C2=O,-9%,u,0%,50µM*,u,-19%
CCC(C)NC(=O)C1(NC(=O)Nc2ccccc2)CCCCC1 (stereo not given),u,18µM*,15%,-4%,7%,11µM*
COc1cccc(-c2cc(C(F)(F)F)n3ncc(C(=O)NCC4CCCO4)c3n2)c1 (stereo not given),24%,u,9%,-5%,4%[59 µM],-4%
COc1cc(C(C(=O)NC2CCCC2)N(Cc2ccco2)C(=O)c2snc(C(N)=O)c2N)cc(OC)c1OC (stereo not given),11%,-9%,0%,2%,-7%,0%
S=c1[nH]c2ccc(Cl)cc2s1,-6%,u,-4%,-22%,1.1µM*,u
CC1CCCN(C(=O)CCS(=O)(=O)c2ccc3c(c2)n(C)c(=O)c(=O)n3C)C1 (stereo not given),58%,-4%,12%,-28%,3%,-13%
O=C(O)c1ccc(S(=O)(=O)Nc2ccc(O)c(Sc3nc4ccccc4s3)c2)cc1,3%,89µM*,-21%,u,x,27µM*
COc1ccc(N2CCN(CCNC(=O)CCS(=O)(=O)c3cccc4nsnc34)CC2)cc1,x,x,-9%,u,45µM*,x
CC(=O)CCc1ccc(OCC(O)CNC2CCCc3ccccc32)cc1 (stereo not given),-42%,3.5µM*,-10%,u,u,3%
COc1ccc(S(=O)(=O)NC2(C(F)(F)F)NC(=O)N(CCc3ccccc3)C2=O)cc1 (stereo not given),35%,0%,19%,-13%,45µM*,-8%
CCc1ccc(NS(=O)(=O)c2ccc3[nH]cc(C(=O)N(C)Cc4ccco4)c(=O)c3c2)cc1,5%,-30%,3%,u,89µM*,-13%
O=C(c1ccc(Oc2ccc([N+](=O)[O-])cc2)cc1)N1CCCCCC1,26%,-17%,-11%,-33%,5%,-3%
CC[C@H](C)C1OC(=O)[C@@H](C)[C@@H](CC)NC(=O)[C@H](C)N(C)C(=O)C(C)(C)C(=O)C(C)NC(=O)[C@H](Cc2ccc(OC)cc2)N(C)C(=O)[C@H](C(C)C)N(C)C(=O)CNC(=O)[C@H](CC(C)C)N(C)C(=O)CNC1=O (stereo not given in full),x,x,x,x,x,-8%
CCOc1cc(/C=C/C(=O)O)ccc1OCCO,4%,35µM*,-4%,-13%,8%,27µM*
O=C(NCc1cccc(Cl)c1)C1CCCN(c2nn3cc(-c4ccc(F)cc4)nc3s2)C1 (stereo not given),u,-29%,x,-4%,u,x
COc1ccc(C(CC(=O)Nc2ccc(F)c(Cl)c2)N2Cc3ccccc3C2=O)cc1OC (stereo not given),13%,-19%,x,-4%,-5%[59 µM],x
CCOC(=O)C1=C(C)N=C2SC(C(=O)OC)=CC(=O)N2C1c1ccc(F)cc1 (stereo not given),u,25µM*,u,u,u,-26%
SMILES,HP1b binding inh,JMJD2A Tudor inh,Sfp PPTase inh,BAZ2B block,G9a block,PLK1 PBD inh
O=C(CNc1cccc2ccccc12)N/N=C/C=C/c1ccco1,6%,-25%,-12%,-37%,20µM*,0%
Cc1cc(C)c[n+](-c2nc3ccccc3nc2C(=C=[N-])C#N)c1,34%,-6%,13%,-6%,3%,-1%
CCC(=O)N1Cc2cc(C(=O)N(C)C)nc(-c3cccc(-c4cncnc4)c3)c2[C@@H]1CCO,x,x,x,x,x,-3%
Cc1nc(C(=O)O)cc2c1[nH]c1ccccc12,67%,79µM*,x,50µM*,12%[12.7 µM],-4%
CCOC(=O)/C(C#N)=C/c1cccn1-c1ccc(Cl)cc1,21%,4%,-19%,0%,x,0%
CN1CCN(C(=S)NC(=O)/C=C/c2cccs2)CC1,24%,u,-7%,-17%,50µM*,-23%
CCOC(=O)c1c(NC(=O)c2cc(-c3ccc(OC)c(OC)c3)on2)sc(C)c1C,22%,-2%,x,4%,-33%[59 µM],x
COc1ccccc1NC(=O)CSc1nnnn1-c1ccccc1OC,40%,-9%,12%,6%,71µM*,1%
C=C(CN(C)C)C(=O)c1cc(OC)c(OC)cc1OC,u,79µM*,x,x,x,17µM*
N#Cc1c(/N=C/N2CCOCC2)sc2c1CCCCC2,u,u,2%,-31%,u,21µM*
CC1CCN(C(=O)CSc2nnc(Cc3cc(=O)[nH]c(=O)[nH]3)n2-c2ccc(Cl)cc2)CC1,22%[57 µM],-9%[57.1 µM],-22%,-4%,35µM*,0%
CC(=O)[C@@H]1[C@@H](C(=O)c2ccccc2)[C@]2(C(=O)Nc3ccccc32)[C@H]2C=Cc3cc(F)ccc3N12,-31%,-36%,-19%,u,8.9µM*,-29%
CCOC(=O)/C(=C\c1ccc(Cl)cc1)c1nc2sc(C)c(C)c2c(=O)[nH]1,u,u,40µM*,-8%,25µM*,7.5µM*
CCOC(=O)C1=C(C)OC(N)=C(C#N)C1c1cc2c(cc1[N+](=O)[O-])OCO2 (stereo not given),-14%,u,1%,u,50µM*,-19%
C/C(N)=C(/C#N)C(=O)CSc1nc(-c2ccccc2)c(-c2ccccc2)o1,7%,u,-1%,u,u,-21%
Cc1cc(C(=O)NCc2ccc(C(=O)O)o2)c(C)o1,u,22µM*,7%,56µM*,u,-16%
COc1ccccc1C(=O)Nc1ccc2c(c1)nc1n2CCN(Cc2ccccc2)C1,9%,-20%,-7%,-14%,16µM*,-8%
CCOc1ccc(/C=C/C(=O)NC2CCCCC2)cc1,13%,-6%,13%,1%,10%[0.501 µM],-6%
Cc1cccc(N2CC(C(=O)Nc3nnc(SCCN4CCOCC4)s3)CC2=O)c1 (stereo not given),5%,-36%,u,7%,u,-28%
O=C(Cc1c[nH]c2ccccc12)NCc1ccc(Cl)cc1,23%,-14%,7%,-25%,-8%[59 µM],-3%
NC(=O)CNC(=O)C1CCN(S(=O)(=O)c2ccc(-n3cnnn3)cc2)CC1,7%,-5%,3%,-12%,-3%,6%
CN(CC(=O)O)Cc1nc2ccccc2[nH]1,32%,-71%,89µM*,20µM*,1.3µM*,0%
NC(=O)CN1CCN(c2nc(-c3ccc(F)cc3)cs2)CC1,-30%,-10%[11.4 µM],4%,-5%,1%,30µM*
